In the library only some 1.3% were active in any assay of this set; here they are far more common.
Gli-Sufu antag: Gli-Sufu pathway antagonism | Sufu-KO-LIGHT fibroblasts, Gli luciferase reporter luminescence | inhibition, % at 5 µM | 340,000 tested, 0.74% active;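 active = inhibition above about 55%, limit read from the data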;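 also: 0% = DMSO-treated cells and 100% = wells with medium but no cells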
LRH-1 inv ag: suppresses constitutive activity of human LRH-1. HEK293T StAR-luciferase reporter, LRH-1 transfected, 24 h. 360,000 tested, 0.13% active. AID 602396. inhibition, % at 3.6 µM. O00482;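 active = inhibition above the mean inhibition of all tested compounds plus 3 SD, cut at about 73% in these data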;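 also: 0% = DMSO wells and 100% = reporter-only cells lacking LRH-1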
Target sequence (O00482 whole entry, looked up): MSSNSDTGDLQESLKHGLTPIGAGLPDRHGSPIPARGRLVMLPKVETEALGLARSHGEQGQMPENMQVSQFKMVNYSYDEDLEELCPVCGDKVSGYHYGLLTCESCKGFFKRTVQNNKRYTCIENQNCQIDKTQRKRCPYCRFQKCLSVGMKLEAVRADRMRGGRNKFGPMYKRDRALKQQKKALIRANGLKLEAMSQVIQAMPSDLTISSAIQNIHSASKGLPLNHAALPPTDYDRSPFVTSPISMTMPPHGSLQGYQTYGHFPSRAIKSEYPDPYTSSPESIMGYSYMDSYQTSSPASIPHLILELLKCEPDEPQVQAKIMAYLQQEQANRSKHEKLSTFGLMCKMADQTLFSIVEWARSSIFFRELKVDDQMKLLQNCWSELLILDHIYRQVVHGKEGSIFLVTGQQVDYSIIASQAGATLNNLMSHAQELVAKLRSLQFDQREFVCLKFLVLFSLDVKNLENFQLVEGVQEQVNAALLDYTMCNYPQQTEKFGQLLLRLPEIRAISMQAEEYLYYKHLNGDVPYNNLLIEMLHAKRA
COUP-TFII inh: blocks human COUP-TFII nuclear receptor. AID 686940. 370,000 tested, 0.7% active. HEK293T NGFI-A luciferase reporter, luminescence. inhibition, % at 8.6 µM. P24468;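 active = inhibition above a per-plate cutoff, mean inhibition of test wells between control levels plus 3 SD, cut at about 38% in these data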;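 also: cells cotransfected with COUP-TFII expression vector driving the NGFI-A reporter; 0% = median of COUP-TF2 test wells and 100% = reporter-only cells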
NCOA1 inh: human NCOA1 inhibition; Q15788; HEK293 GAL4-SRC1 luciferase reporter, luminescence; inhibition, % at 3.6 µM; 360,000 tested, 0.12% active; AID 588354;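 active = inhibition above the campaign mean plus 3 SD, with each screening campaign given its own cutoff, cut at about 60% in these data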;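 also: 0% = DMSO treated cells and 100% = gossypol at 36 µM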
NCOA2 inhibitor: inhibits human steroid receptor coactivator 2 | HEK293 GAL4-SRC2 luciferase reporter, luminescence | inhibition, % at 9 µM | 370,000 tested, 0.17% active;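 active = inhibition above the mean inhibition of all tested compounds plus 3 SD, set per campaign, cut at about 52% in these data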;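 also: 0% = DMSO treated cells and 100% = cells given Gossypol at 36 µM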
NCOA3 inh: inhibitors of human steroid receptor coactivator 3 (SRC3). HEK293 GAL4-SRC3 luciferase reporter, luminescence. inhibition, % at 3.6 µM. 360,000 tested, 0.17% active;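 active = inhibition above a per-campaign cutoff, the mean of all compounds plus 3 SD, cut at about 60% in these data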;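 also: 0% = DMSO-treated cells and 100% = gossypol-treated cells at 36 µM; higher means less SRC3-driven luciferase light from the GAL4 reporter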
* hit, by the source's call; i = inactive; . = not tested or not shown; ! = repeats disagree.

SMILES | Gli-Sufu antag | LRH-1 inv ag | COUP-TFII inh | NCOA1 inh | NCOA2 inhibitor | NCOA3 inh
O=[N+]([O-])c1ccc2[nH]c3nc4ccccc4nc3c2c1 | 57* | -4 | 24 | -11 | -49 | -24
COc1ccc(C(CNC(=O)c2ccc(Cl)c(S(=O)(=O)N3CCCC3)c2)N2CCCC2)cc1 (stereo not drawn) | 18 | 8 | -11 | 2 | -8 | 3
COC(=O)C1=C(C)N(Cc2ccccc2C(F)(F)F)C(=NCc2ccccc2)NC1c1ccc(F)cc1 (stereo not drawn) | . | . | 6 | . | -21 | .
Cc1cc(Cl)c(S(=O)(=O)N2CCN(c3ccc(F)cc3)CC2)cc1OCC(=O)NC1CCCCC1 | 58* | 1 | 11 | 18 | 6 | 17
O=c1ccc2ccccc2c2ccccc12 | . | 93* | 1 | 64* | 70* | 75*
CCCCNC(=O)NCC1CCN(Cc2ccc(OC)cc2)CC1 | . | . | -17 | . | -4 | .
CN(C)S(=O)(=O)c1cccc(NC(=S)Nc2cccc3cnccc23)c1 | -1 | 37 | 44* | 49 | 42 | 34
O=C(C1=C(c2ccccc2)C(=O)c2ccccc2C1=O)c1ccccc1 | 15 | -9 | 17 | 20 | 57* | 82*
O=C(Nc1ccccc1C(=O)Nc1nnc(C(F)(F)F)s1)c1ccccc1 | 76* | -2 | 4 | -8 | 19 | 17
O=C(N/N=C\c1c(O)ccc2ccccc12)c1cncc(Br)c1 | 85* | 28 | -17 | 51 | 17 | 69*
CC(=O)Oc1c(C)cc(Cl)cc1C(=O)Nc1ccc([N+](=O)[O-])cc1Cl | 73* | -28 | 1 | 3 | -19 | 21
CN1OC[C@@H]2CN[C@H](c3ccc(-c4cc5ccccc5o4)cc3)C[C@@H]21 | . | 91* | . | 87* | . | 87*
Cc1ccc(NC(=O)Cn2cccc2C2=NC(c3ccccc3)CO2)cc1C (stereo not drawn) | -2 | -16 | -1 | 10 | 100* | -3
CC(=O)Nc1cccc(-c2cc(NC(C)=O)c3ncc(-c4ccc(F)cc4)n3c2)c1 | . | 36 | -15 | 9 | 54* | 2
CC(O)[C@H]1CN=C(N)N1CCCCC1CCCCC1 (stereo partly drawn) | 7 | -11 | -15 | 0 | -10 | -5
CS(=O)(=O)c1ccc(C(=O)NCC2(N3CCCCC3)CCCCC2)cc1 | 19 | -36 | 5 | -7 | -7 | 3
CC(=NNC(=S)SCc1ccccc1)c1ccccn1 | 78* | 4 | 0 | -4 | -18 | -22
O=C(N[C@H](Cc1ccccc1)C(=O)NCc1ccco1)[C@H]1O[C@@H](n2ccc(=O)[nH]c2=O)[C@H](O)[C@@H]1O | . | . | -5 | . | -11 | .
O=C(/C(=C/c1ccc(Cl)cc1)c1nc2ccccc2[nH]1)c1cccs1 | -15 | -7 | . | 47 | . | 62*
CCCCC(NC(=O)Cc1c(C)c2cc3c4c(oc3cc2oc1=O)CCCC4)C(=O)O (stereo not drawn) | 11 | -8 | -4 | 0 | -21 | 4
COc1ccc(CCNC(=O)c2ccccc2NC(=O)C2=C(C)OCCS2)c(OC)c1 | 5 | 4 | 5 | 6 | 15 | 13
O=C1CSC(c2cccs2)N1c1nncs1 (stereo not drawn) | . | . | -6 | . | -43 | .
C/C(=N\NC(=O)c1ccc(Cl)cc1)c1ccccn1 | 80* | -26 | -2 | -15 | -44 | -39
N=c1n(CCN2CCOCC2)c2ccccc2n1CC(O)COc1ccccc1 (stereo not drawn) | 32 | 11 | -26 | 13 | -13 | 9
COc1cc(/C=C2\CCC/C(=C\c3ccc(O)c(OC)c3)C2=O)ccc1O | 52 | -26 | 12 | -2 | 13 | 3
SMILES | Gli-Sufu antag | LRH-1 inv ag | COUP-TFII inh | NCOA1 inh | NCOA2 inhibitor | NCOA3 inh
COc1ccc(-c2[nH]ncc2-c2ccc3c(c2)OCCO3)c(O)c1 | -10 | 39 | 23 | 67* | 49 | 65*
COC(=O)c1ccc2c(c1)C(C)(C)C(/C=C/c1ccc(O)cc1)=[N+]2C | 66* | 10 | -13 | 10 | 28 | 47
CC1=C(C(=O)OCc2ccc3c(c2)OCO3)C(c2ccc(O)c([N+](=O)[O-])c2)NC(=O)N1 (stereo not drawn) | -8 | -1 | 23 | 52 | 56* | 58
O=C(O)CCSc1nc2ccccc2s1 | 15 | -4 | 35 | 19 | 78* | 16
Cc1[nH]c2ccccc2c1CC(=O)Nc1ccc(N(C)c2cccnc2)c(-c2cccc(Cl)c2)c1 | . | . | -3 | . | 19 | .
CC1CN(S(=O)(=O)c2cccc(C(=O)NCCCn3ccnc3)c2)CC(C)O1 (stereo not drawn) | -6 | -2 | 5 | -8 | -4 | 7
CCCC(=O)NC(c1ccc(N(C)C)cc1)c1ccc2cccnc2c1O (stereo not drawn) | 86* | 72 | -29 | 16 | 27 | 56
Cn1c(N)c(C(=O)COC(=O)c2ccc(F)cc2Cl)c(=O)n(C)c1=O | -2 | 7 | -7 | -9 | -5 | 0
Cc1ccc(NCCN(C)C)c2c(=O)c3cc(O)ccc3sc12 | 66* | 43 | -94 | 64* | -69 | 59
CC(C)(C)c1ccc(Cn2c(=N)n(CC(O)c3ccco3)c3ccccc32)cc1 (stereo not drawn) | 65* | 0 | . | -24 | . | 9
COc1cc(C=O)ccc1OCCCOc1ccccc1C(=O)O | 9 | -90 | 8 | -39 | 60* | -61
COC(=O)C1=C(C)N(Cc2ccc(C(F)(F)F)cc2)C(=NCc2ccc(OC)cc2)NC1c1ccccc1 (stereo not drawn) | . | . | -13 | . | 4 | .
CCCN(CCC)c1cc(=O)nc2ccccn12 | . | . | 2 | . | -19 | .
Cc1ccc(Nc2cc(C)nn2-c2nc(C)cc(=O)[nH]2)cc1 | 92* | 67 | . | -300 | . | 25
N#CC(c1cccc(Cl)c1)c1ccc2c(C(F)(F)F)cc(C(F)(F)F)nc2n1 (stereo not drawn) | 88* | 99* | -3 | 22 | 28 | 41
Nc1ncn([C@@H]2O[C@H](CO)[C@@H](O)[C@H]2O)c(=O)n1 | 23 | 75* | 0 | 65* | 34 | 79*
CCc1ccc(C2=NNC(=Nc3cccc(S(=O)(=O)N(C)C)c3)SC2)cc1 | 26 | 22 | 41* | 11 | 24 | 14
C[C@@H]1CNCCN1c1ccc(N2CCN(Cc3ccccc3)[C@@H](C)C2)c(C#N)c1 | . | . | 26 | . | 36 | .
COc1ccc(NS(=O)(=O)c2cccc(C(=O)N/N=C/c3cccs3)c2)cc1 | -15 | 11 | 5 | -24 | -16 | 2
COc1cccc(C(=O)N/N=C(/c2ccccc2)c2ccccn2)c1 | 81* | 1 | 0 | -11 | -18 | 15
C[C@H](CO)N1C[C@H](C)[C@@H](CN(C)C(=O)Nc2cccc(C(F)(F)F)c2)OCc2cn(nn2)CCCC1=O | . | . | -6 | . | 1 | .
COC(=O)c1cc(Br)ccc1NC(=O)CSCc1c(C)noc1C | 3 | -1 | 7 | -2 | 6 | 26
O=C1/C(=C/c2cccnc2)CCc2c1[nH]c1ccccc21 | -22 | -115 | 15 | 10 | 6 | 0
O=S(=O)(c1ccccc1C(F)(F)F)N1CCN(c2ncnc3sccc23)CC1 | 9 | -21 | 15 | 11 | 25 | 0
O=C(Nc1ccccc1)C1=C(c2ccccc2)S(=O)(=O)CCS1(=O)=O | -4 | 0 | 24 | -31 | 54* | -24
